Measured values taken from PubChem BioAssay AID2284423 (EPA ToxCast).
Inconclusive results are not listed. Calls of active or inactive are those of the source. How the source made its calls: active means hit-call score of the fitted dose curve at least 0.9, where 1 is the maximum; inconclusive means response in the unintended direction; inactive means score below 0.9.

tested on: SRY-box transcription factor 17 (SOX17) Protein Expression, SOX17 (gene 64321); assay: CCTE_Deisenroth_DEVTOX-GLR_Ecto_SOX17: CCTE's DevTox GLR-Ecto Assay Evaluation of SRY-box transcription factor 17 (SOX17) Protein Expression, Deisenroth Lab
Description: CCTE_Deisenroth_DEVTOX-GLR_Ecto assay is a cell-based, multiplex-readout assay that uses RUES2-GLR, a human pluripotent cell line, with measurements taken at 48 hours after chemical dosing in a 384-well microplateCCTE_Deisenroth_DEVTOX-GLR_Ecto_SOX17 is 1 of 4 assay components calculated from the CCTE_Deisenroth_DEVTOX-GLR_Ecto assay and it measures an the percentage of cells in an endoderm state. Using a type of inducible fluorescent protein reporter, gain-of-signal activity can be used to understand changes in gene expression with fluorescent microscopy. The percentage of SOX17+ cells are determined by calculating the number of SOX17+ cells divided by the cell count. To generalize the intended target to other relatable targets, this assay component is annotated to the transcription factor intended target family, where the subfamily is SRY-related HMG-box.Data from the assay component CCTE_Deisenroth_DEVTOX-GLR_Ecto_SOX17 was analyzed as 1 assay endpoint. The endpoint is the percent SOX17+ cell population minus the 0.2% DMSO control in the CCTE_Deisenroth_DEVTOX-GLR_Ecto assay. This assay endpoint can be referred to as a secondary readout since this assay has produced multiple assay endpoints where this one serves as a measure of endoderm differentiation.
All assay protocols are aligned to the DevTox GLR-Endo assay workflow. Cells are seeded into 384-well microplates for 24 hours prior to initiating differentiation in defined media for a total duration of 48 hours. A total of two chemical exposures are administered in 24-hour intervals during the 48-hour differentiation period. At the assay termination point, cells are fixed and stained with a fluorescent dye demarcating the nucleus. High-content imaging is used to acquire brightfield and fluorescent channel images across 5 fields per well. Cell identification and mean biomarker fluorescence intensities are calculated with image analysis software to determine the total cell counts for viability assessment and the biomarker expression frequency for each lineage-dependent assay. A typical experimental design tests a 10-point concentration series (1 nM - 200 uM) for 28 compounds in single technical replicate. Assay plate controls include non-differentiated pluripotent cells (baseline control), lineage-specific differentiated cells (differentiation control), and DMSO solvent exposed differentiated cells (solvent control). Experiments typically comprise a minimum of four experimental replicates (n=4).

SMILES	outcome	AC50
CC/C(=C(/CC)c1ccc(O)cc1)c1ccc(O)cc1	inactive	–
CN(Cc1cnc2nc(N)nc(N)c2n1)c1ccc(C(=O)N[C@@H](CCC(=O)O)C(=O)O)cc1	inactive	–
CC1=C(/C=C/C(C)=C/C=C/C(C)=C\C(=O)O)C(C)(C)CCC1	–	183 µM (active)
CS(=O)(=O)OCCCCOS(C)(=O)=O	–	100 µM (active)
O=C1NC(=O)C(c2ccccc2)(c2ccccc2)N1	inactive	–
CCCC(CCC)C(=O)O	inactive	–
CC1=C(/C=C/C(C)=C/C=C/C(C)=C/C(=O)O)C(C)(C)CCC1	–	171 µM (active)
CC(C)(c1ccc(O)cc1)c1ccc(O)cc1	inactive	–
O=C1CCC(N2C(=O)c3ccccc3C2=O)C(=O)N1 (configuration not stated)	inactive	–
O=c1[nH]cc(F)c(=O)[nH]1	–	32 µM (active)
O=C1NS(=O)(=O)c2ccccc21	inactive	–
CCN(CC)CCNC(=O)c1c(C)[nH]c(/C=C2\C(=O)Nc3ccc(F)cc32)c1C	–	1.14 µM (active)
